Several values for one entry are separate records, joined by “and”; a condition that tells them apart may be missing. Equal values may be shown once. The panel holds about 83,000 compounds, 20% with a hit somewhere; the sample as a whole holds those more often.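 Each cell line was grown in a 96-well plate and treated with one concentration of compound for 48 hours. Values below 10 were considered active.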 A number with no mark means an inactive call. Activity calls are given as the source filed them.

In the first assay the test system is OVCAR-5 ovarian. In words: NCI-60 one-dose screen, 48 h (100 = growth as untreated, 0 = no growth, -100 = all killed). Conditions: 10 µM. As for the experimental part: Growth inhibition of the OVCAR-5 human tumor cell line is measured as a screen for anti-cancer activity. Cells are grown in 96 well plates and exposed to the test compound for 48 hours. Compounds are tested at a single concentration, which is 10^-5 M for most compounds. The reported endpoint is percent growth (GI% or GIPRCNT), where numbers from 0 - 100% represent growth inhibition, and numbers from -100% - 0 represent cell death. For example, a value of 40 represents 60% growth inhibition. A value of 0 means no net growth occurred over the course of the experiment. A value of -40 indicates 40% of cells at the beginning of the experiment died by the end of the experiment. A value of -100 means all cells are dead at the end of the experiment.
NCI-60 Human Tumor Cell Lines Screen was performed using the standard one-dose NCI protocol, which is described in more detail at https://dtp.cancer.gov/discovery_development/nci-60/default.htm.
Compounds with GIPRCNT values below 10 were considered active. Activity score was based on GIPRCNT using the following formula: […]
Score is 0 for GIPRCNT values of 100 or above, 50 for GIPRCNT values of 0, and 100 for GIPRCNT values of -100.
As for `COc1ccc(-c2cscc2N)cc1`, the growth was 87.5%.

As for `O=C(O)c1c(Cl)c(Cl)c(Cl)c(Cl)c1-c1c2cc(I)c(=O)c(I)c-2oc2c(I)c(O)c(I)cc12`, the growth was 107% and 98.5% and 104%.

With `O=C(Nc1c(Cl)cccc1Cl)Oc1cccc2cccnc12`, the growth is 103%.

The assay is the same for the next values; noted with them: 10 µM unless noted.
On to `COc1cc(NS(C)(=O)=O)ccc1Nc1c2ccccc2nc2ccccc12`, for which the growth was 46.8% [2.5 µM].

On to `CN(C)c1ccc(N=Nc2cccc3ccccc23)cc1`, for which the growth is 107%.

For the compound `COc1ccc(N=N/N=c2\sc3cc(OC)ccc3n2C)cc1`, the growth is 98.6%.

For `CC1SC(=S)N(c2ccc(Cl)cc2)C1=O` (stereo not given), the growth is 91.3% and 89.6%.

Consider `COc1ccccc1OC(=O)Oc1ccccc1OC`, for which the growth is 117% and 97.6%.

Consider `NC(=S)N/N=C\c1nccc2c(C(F)(F)C(F)(F)C(F)(F)F)cccc12`, for which the growth is 42.3%.

Consider `O=C(O)c1ccc2c3c(ncnc13)-c1ccccc1C2=O`, for which the growth was 116%.

In the case of `O=C1c2ccccc2C(=O)c2sc(Nc3cccc(Cl)c3)nc21`, the growth is -67.4% (active).

Turning to `Cc1cc2nc(CS)[nH]c2cc1C`, the growth is 96.8%.

`Nc1nc(N)c2c(ccc3c2ccn3Cc2cccc([N+](=O)[O-])c2)n1`: the growth was -96.9% (active).

For the compound `O=C(Nc1cccc(Br)c1)Oc1ccc(Cl)c2cccnc12`, the growth is 33.7% [100 µM].

Consider `CN(C)c1ccc(C(=C2C=CC(=[N+](C)C)C=C2)c2ccc(N(C)C)cc2)cc1` (tested in a mixture with another compound), for which the growth is -66.9% (active).

In the case of `O=C(/C=C\c1ccccc1)N1c2ccccc2CC1c1c[nH]c2ccccc12` (stereo not given), the growth is 76.8%.

On to `O=C1c2ccccc2C(=O)c2sc(Nc3ccc(Cl)cc3)nc21`, for which the growth is -62.5% (active).

As to `N#CC1C(=O)SC2c3ccccc3C(=O)c3ccccc3C12` (stereo not given), the growth is 105%.

For the compound `O=C(O)C1C2CC3C(OC(=O)C31)C2Br` (stereo not given), the growth was 103% and 100%.

Consider `O=C(Oc1cccc2cccnc12)c1ccccc1`, for which the growth is 105% and 107%.

With `CCCCCC(CCCCC)C(=O)O`, the growth is 110%.

Turning to `CC1OC2CC(=O)OC2C2=C1C(=O)c1c(O)cccc1C2=O` (stereo not given), the growth is -75.2% (active).

Regarding `N#CSCc1ccc(CSC#N)c(Cl)c1`, the growth is 96.7%.

As for `NC1=CC(=O)c2ccccc2C1=O`, the growth is 110%.

For `O=C1C2=C(Nc3cc([N+](=O)[O-])ccc3N2)OC1c1c2ccccc2cc2ccccc12` (stereo not given), the growth was 75.8%.

On to `Oc1c(Br)c(Br)c(O)c(Br)c1Br`, for which the growth was 129%.

As to `Oc1c(Cl)cc(Cl)c2cccnc12`, the growth is 94.9%.

On to `CC1(C)CC([P+](c2ccccc2)(c2ccccc2)c2ccccc2)=NN1`, for which the growth is 67.7%.

For `Cn1c2c(c3ccccc31)CCN1C[C@@H]3CCCC[C@H]3C[C@@H]21`, the growth was 25%.

On to `Cc1ccc2nc(-[n+]3cc4ccccc4cc3C)ccc2c1`, for which the growth was 61.4%.

`CCN(CC)CC(C)(C)C(=O)/C=C/c1ccc(Cl)c(Cl)c1`: the growth was -43.1% (active).

On to `CCCCCCCCCCCCCCCCN(CC)CC`, for which the growth is -57.3% (active).

`CCN1/C(=C\c2cc[n+](CC)c3ccccc23)C=Cc2ccccc21`: the growth was 11.7%.

Take `CCOC(=O)/C=C/c1ccc([N+](=O)[O-])o1`: the growth was 75%.

On to `COc1ccccc1/C=C\C(=O)c1ccccc1`, for which the growth is 84%.

As for `Cc1ccc(N=C=C(c2ccccc2)c2ccccc2)cc1`, the growth is 113%.

`Cc1ccc2c(ccc3c[n+]4c5ccccc5ccc4n32)c1`: the growth was 47.6%.

Staying with this assay, now noted: 100 µM.
Consider `COc1ccc(-c2cscc2N)cc1`, for which the growth is 78.9%.

Take `O=C(O)c1c(Cl)c(Cl)c(Cl)c(Cl)c1-c1c2cc(I)c(=O)c(I)c-2oc2c(I)c(O)c(I)cc12`: the growth was -42.9% (active).

Consider `O=C(Nc1c(Cl)cccc1Cl)Oc1cccc2cccnc12`, for which the growth was 34.1%.

The values are drawn from PubChem BioAssay (NCI).
